# In PubChem BioAssay AID1533 (PCMD, 2009):
# About 45 (0.03%) of roughly 160,000 compounds were called active. No stated cut-off is given here; in the data, active means inhibition mostly above about 34% (no sharp cut-off); inconclusive means no clear call, values can overlap the other calls; inactive means mostly below about 22%. The entries come from a sample that favours actives as a whole.
# Molecular target: dTDP-4-dehydrorhamnose reductase (Mycobacterium tuberculosis (strain ATCC 25618 / H37Rv)) + dTDP-4-dehydrorhamnose 3,5-epimerase (Mycobacterium tuberculosis (strain ATCC 25618 / H37Rv)) (UniProt P9WH09+P9WH11)
# Sequence (P9WH09 whole entry, looked up): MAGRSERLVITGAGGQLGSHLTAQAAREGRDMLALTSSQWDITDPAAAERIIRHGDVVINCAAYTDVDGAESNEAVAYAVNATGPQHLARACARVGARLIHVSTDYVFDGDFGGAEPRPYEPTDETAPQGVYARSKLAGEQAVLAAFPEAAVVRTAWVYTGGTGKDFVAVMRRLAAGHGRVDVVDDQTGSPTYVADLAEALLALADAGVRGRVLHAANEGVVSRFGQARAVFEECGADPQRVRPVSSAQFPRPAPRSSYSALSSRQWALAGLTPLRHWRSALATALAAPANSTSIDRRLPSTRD
# Sequence (P9WH11 whole entry, looked up): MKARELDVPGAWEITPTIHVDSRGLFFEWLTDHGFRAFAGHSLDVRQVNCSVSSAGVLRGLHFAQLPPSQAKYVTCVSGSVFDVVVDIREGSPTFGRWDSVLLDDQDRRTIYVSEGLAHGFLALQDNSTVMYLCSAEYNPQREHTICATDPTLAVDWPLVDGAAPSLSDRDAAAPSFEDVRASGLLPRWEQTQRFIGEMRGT
# Assay: M. tuberculosis RmlC/RmlD coupled enzyme inhibitors, primary screen, biochemical, compound mixtures, 384-well, from 1536-well plates (AID 1533)
# Conditions: RmlC+RmlD coupled enzyme assay, percent inhibition, primary screen in compound mixtures, stronger effect = higher value
# [1] = measured here: mean retest inhibition, at 5.5 µM
SMILES,inhibition (at 3.6 µM),inhibition [1] [%]
CC(C)(C)NC(=O)/C(=C/c1cccnc1)NC(=O)c1ccco1,-0.65% (inactive),
COc1ccc(/C=N/NS(=O)(=O)c2ccc(NC(C)=O)cc2)cc1,10.1% (inactive),
Cc1ccc(-c2nn(-c3cccc(F)c3)cc2CNCCc2ccncc2)o1,-11.7% (inactive),
O=C(O)CCc1nc2cc(Cl)ccc2n(Cc2ccccc2)c1=O,-4.14% (inactive),
COC(=O)c1ccc(COc2ccc(/C=N/NC(=O)C(=O)Nc3ccc(OC)cc3)cc2OC)o1,-13.4% (inactive),
Cc1ccc(CSc2nc3[nH]ncc3c(=O)[nH]2)cc1,65.1% (inactive),4.96
Cc1ccc(NC(=O)c2ccc(S(=O)(=O)NCC3CCCO3)cc2)cc1C (configuration not stated),0.36% (inactive),
Cn1c(SCC(=O)Nc2ccc(Cl)cc2)nc(O)cc1=O,3.67% (inactive),
C=CCN1C(=O)C(O)(CC(=O)c2ccccn2)c2ccccc21 (configuration not stated),-20.3% (inactive),
Cc1ccccc1C(=O)Nc1ccc(N2CCCCCC2)cc1,-4.06% (inactive),
Cc1c(NC(=O)CN2C(=O)C(=O)N(Cc3ccccc3)C2=O)c(=O)n(-c2ccccc2)n1C,7.63% (inactive),
CCOC(=O)c1ccc(S(=O)(=O)N(CCO)Cc2cc3cc(OC)c(OC)cc3[nH]c2=O)cc1,-8.54% (inactive),
O=C(NCc1ccncc1)NC12CC3CC(CC(C3)C1)C2,4.57% (inactive),
O=C(NC1C2CC3CC(C2)CC1C3)c1ccc(N2CCNCC2)c([N+](=O)[O-])c1 (configuration not stated),-17.8% (inactive),
O=C(Nc1ccccc1F)c1ccc(Cn2cc(Br)cn2)cc1,-3.16% (inactive),
CC(NC(=S)Nc1ccccc1)C(c1cccs1)N1CCOCC1 (configuration not stated),3.55% (inactive),
O=C1/C(=C/c2coc3ccc(O)cc3c2=O)SC(=S)N1c1ccccc1,-8.54% (inactive),
COc1ccc(C(C(=O)NC(C)(C)C)N(C(=O)Cn2nnc3ccccc32)c2ccc(C(C)=O)cc2)cc1O (configuration not stated),11.7% (inactive),
COc1ccc(NC(=O)CSc2ncnc3[nH]ncc23)cc1,-14.6% (inactive),
CCN1C(=O)/C(=c2\s/c(=C3\Sc4ccccc4N3C)c(=O)n2C)N(C)C1=S,-7.72% (inactive),
COc1ccc(C)cc1NC(=O)c1ccc(-c2ccc(C(C)=O)cc2)o1,6.7% (inactive),
C=CCC1(C#N)C(=S)NC(C)=C(C(=O)OCC)C1c1ccccc1 (configuration not stated),-2.23% (inactive),
Cc1cc(C(=O)OCC(=O)Nc2nccs2)c2ccccc2n1,9.68% (inactive),
NS(=O)(=O)c1ccc(NC(=S)NC(=O)c2cccc(Br)c2)cc1,4.21% (inactive),
Cc1cc(=O)oc2cc(OCCC[n+]3ccccc3)ccc12,2.56% (inactive),

SMILES,inhibition (at 3.6 µM),inhibition [1] [%]
O=C1C2C3C=CC(C3)C2C(=O)N1c1ccc(-c2nc3ccccc3c(=O)o2)cc1 (configuration not stated),1.56% (inactive),
COc1ccc(/C=C/c2nnc(NC(=O)C(C)C)s2)cc1,2.36% (inactive),
O=C(O)C(NS(=O)(=O)c1cccc2nsnc12)c1ccccc1 (configuration not stated),-10.9% (inactive),
COc1cc(N/C=C2\CC(=O)NC(C)=C2C#N)cc(OC)c1OC,-11.2% (inactive),
COC(=O)CC1=NN(c2ccccc2)C(=O)C1,-13% (inactive),
CC(=O)Nc1ccc(NC(=O)CSc2nnc(COc3ccccc3C)n2CC2CCCO2)cc1 (configuration not stated),7.46% (inactive),
Cc1c(C)c(C)c2[nH]c(=S)[nH]c2c1C,4.61% (inactive),
OCC(O)CN(c1ccccc1)c1ccccc1 (configuration not stated),15.9% (inactive),
S=c1[nH]nc(Nc2ccccc2)s1,-6.55% (inactive),
O=C(C[n+]1ccc2c(c1)nnn2-c1ccccc1)c1ccc(Cl)cc1,-3.04% (inactive),
C/C(=N\NC(=S)NCc1ccccc1)C1CCCCC1,5.23% (inactive),
COc1ccc(CNC(=O)COC(=O)/C=C/c2ccc(S(=O)(=O)N3CCOCC3)cc2)cc1,-2.01% (inactive),
Cc1c(-c2cccc(Cl)c2)nc2ccccc2c1C(=O)OCC(=O)N(C)C1CCS(=O)(=O)C1 (configuration not stated),5.87% (inactive),
N/C(=N\OC(=O)CCCC(=O)O)c1ncc(C(F)(F)F)cc1Cl,2.53% (inactive),
CSc1ccccc1NC(=O)CN(C)CC(=O)Nc1cccc(Br)c1,6.55% (inactive),
CN(CC(=O)Nc1ccccc1F)CC(=O)Nc1ccccc1Br,27.7% (inactive),
O=C(NCc1cccnc1)C(=O)Nc1nc(-c2ccccc2)cs1,-5.87% (inactive),
O=c1[nH]nc(SCCS(=O)(=O)c2ccc(F)cc2)n1-c1ccccc1C(F)(F)F,-9.62% (inactive),
CCOC(=O)C(CC)/C(C)=N\NC(=O)c1cccc(C)c1 (configuration not stated),9.71% (inactive),
CC(=O)Nc1ccc(CC#N)cc1,-7.92% (inactive),
CCOc1ccc(NS(=O)(=O)c2cc(C)c(C)cc2C)cc1,-11.4% (inactive),
Cc1nnc2n1N=C(c1ccc3c(c1)NC(=O)CO3)CS2,-5.45% (inactive),
CC1=NNC(=O)C1CC(=O)N/N=C/c1ccncc1 (configuration not stated),8.8% (inactive),
COc1ccc2[nH]c(=S)cc(C)c2c1,1.84% (inactive),
O=c1ccnc(Nc2ccc(Cl)cc2)[nH]1,6.37% (inactive),

SMILES,inhibition (at 3.6 µM),inhibition [1] [%]
NC(=O)c1ccc(NC(=O)COC(=O)c2ccc([N+](=O)[O-])cc2)cc1,11.7% (inactive),
Cn1c(SCC(=O)c2ccc(F)cc2)nnc1-c1ccccn1,-3.85% (inactive),
Cc1nc2cccnc2nc1C,-6.92% (inactive),
CCCCSc1nnc2c(n1)OC=Nc1ccccc1-2,11.2% (inactive),
Cn1nc(C(C)(C)C)c([N+](=O)[O-])c1C(N)=O,11.8% (inactive),
Cn1nccc1NC(=O)Nc1ccc(OC(F)(F)F)cc1,-2.41% (inactive),
CC(=O)NC(CC(=O)Nc1nccs1)c1ccccc1 (configuration not stated),3.67% (inactive),
COc1ccc(OC)c(-n2c(=S)[nH]c3cc(C(=O)N4CCCCC4)ccc3c2=O)c1,4.34% (inactive),
CN1CCN(CCNC(=O)Nc2ccc([N+](=O)[O-])cc2)CC1,5.16% (inactive),
O=S(=O)(Nc1ccc(OC(F)(F)F)cc1)c1cccc2nonc12,4.95% (inactive),
CCCc1nc2oc3c(=O)[nH]cnc3c2c2c1COC(C)(C)C2,-9.43% (inactive),
CCOC(=O)COc1nc(C)cc(C(F)(F)F)c1C#N,2.06% (inactive),
COc1ccc(OCC(O)CNCCNc2nccc(C(F)(F)F)n2)cc1 (configuration not stated),42.7% (inactive),10.5
C=CCc1cccc2cc(C(=O)NC3CCCC3)c(=O)oc12,3.42% (inactive),
COc1ccc(Nc2cc(=O)n(-c3ccccc3)c3c2c(=O)n(C)c(=O)n3C)cc1,13.6% (inactive),
Cc1ccc(SCc2c(C(=O)N/N=C/C3CC=CCC3)nnn2-c2nonc2N)cc1 (configuration not stated),9.89% (inactive),
CC(=O)N1N=C(c2ccncc2)OC1(Cc1ccccc1)Cc1ccccc1,9.53% (inactive),
C=CCNC(=S)N1CCc2[nH]c3ccccc3c2C1,-7.26% (inactive),
COc1ccc(N(Cc2ccccc2)S(=O)(=O)c2cccc(C(=O)O)c2)cc1,1.87% (inactive),
O=C(Cc1ccccc1Cl)N1CCN(c2ccccn2)CC1,-5.39% (inactive),
OC(c1ccccc1)C(CN1CCOCC1)c1ccccc1 (configuration not stated),7.15% (inactive),
CCOC(=O)c1sc(NC(=O)CSc2n[nH]c(CC)n2)nc1C,-5.04% (inactive),
CC1CC1C(=O)OCC(=O)c1c(N)n(C)c(=O)n(C)c1=O (configuration not stated),-8.03% (inactive),
C/C(=N\NC(=O)c1nc(C)cc(C)n1)c1ccccc1,-2.86% (inactive),
CN1CCc2nc(SC(C(=O)O)c3ccccc3)c(C#N)c(-c3cccs3)c2C1 (configuration not stated),-14.8% (inactive),

SMILES,inhibition (at 3.6 µM),inhibition [1] [%]
O=S(=O)(c1ccccc1)N1CN(Cc2ccc(F)cc2)c2nc3ccccc3nc21,-11.9% (inactive),
CCOC(=O)c1ccccc1NC(=S)N1CCC(C(N)=O)CC1,-16.5% (inactive),
CC(=O)NC(=S)Nc1ccc(NC(=O)c2cccnc2)cc1,2.81% (inactive),
CC(=O)c1sc(NC(=O)C2=NN(c3ccccc3)C(=O)CC2)nc1C,-9.61% (inactive),
COc1ccccc1P(=O)(c1ccccc1)c1ccccc1NC(C)=O (configuration not stated),40.9% (inactive),-18.2
CC(NC(=O)C(=O)Nc1nccs1)c1ccccc1 (configuration not stated),12.6% (inactive),
O=S(=O)(NCCc1csc(-c2ccccc2)n1)c1cccnc1,4.16% (inactive),
COc1ccc(CNC(=O)C(Cc2ccccc2)n2cccc2)cc1 (configuration not stated),6.07% (inactive),
CC(=O)c1c(C)[nH]c(=S)c(C#N)c1-c1ccc(F)cc1,10.4% (inactive),
COc1ccccc1Cn1c(CO)nc2ccccc21,17.8% (inactive),
NC(=O)Cc1ccc2c(c1)[nH]c1ccccc12,-1.93% (inactive),
CC(C)=C(NC(=O)c1ccccc1)C(=O)N/N=C(\C)c1ccccc1O,51.8% (active),31.3
O=C(Nc1ccccc1)Nc1ccc(C(F)(F)F)cn1,-12.1% (inactive),
Cn1nc(C(F)(F)F)c(-c2ccc(F)cc2)c1NC(=O)CSCC(=O)O,10% (inactive),
OCC1(Cc2ccccc2C(F)(F)F)CCN(Cc2ccncc2)CC1,9.49% (inactive),
O=C(C[n+]1cc(-c2ccc(Cl)c(Cl)c2)n2c1CCC2)c1cccs1,2.29% (inactive),
O=C(Nc1nc2ccc([N+](=O)[O-])cc2s1)c1ccncc1,8.08% (inactive),
O=C(COc1cc(Cl)c(Cl)cc1Cl)NCCc1ccccn1,6.74% (inactive),
C/C(=N/NC(=O)CC(=O)N/N=C(\C)c1ccc([N+](=O)[O-])cc1)c1ccc([N+](=O)[O-])cc1,11.2% (inactive),
O=C(Nc1nnc(COc2ccccc2)s1)Nc1ccccc1F,3.12% (inactive),
Oc1cccc2ccc(/C=C/c3ccc(Br)s3)nc12,-11.7% (inactive),
CCC/C(C)=N\Nc1nc2c(c(=O)n(C)c(=O)n2C)n1C,-3.15% (inactive),
CCOC(=O)C1CCN(C(=O)Nc2cccc(OC)c2)CC1,1.02% (inactive),
